We go through 14 compounds from PubChem BioAssay.

Experiment [1] in a line: compound effects on lung adenocarcinoma cell viability – A549, calcein-AM fluorescence, 48 h, basal, profiling panel (AID 1162). The note with it: higher = more signal.
A short description of experiment [2]: compound effects on differentiated 3T3-L1 adipocyte viability – cell-based, 3T3-L1 adipocytes, calcein-AM fluorescence, 48 h, basal, profiling panel (AID 1163). The note with it: 3T3-L1 adipocytes viability, higher = more signal.
A short description of experiment [3]: compound effects on hepatocellular carcinoma cell viability – HepG2, calcein-AM fluorescence, 48 h, basal, profiling panel (AID 1164). Conditions: higher = more signal.
Experiment [4] is described as follows: compound effects on multiple myeloma cell viability – MM1S, calcein-AM fluorescence, 48 h, basal, profiling panel (AID 1165). Conditions: higher = more signal.
The nature of experiment [5]: calcein-AM signal in unstimulated myeloma cells – cell-based, calcein-AM fluorescence, 48 h, PK04 Diversity Set, profiling panel (AID 1166).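 Also: cells grown under basal conditions without added stimulus.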 The note with it: RPMI8226 myeloma viability, higher = more signal.
A short description of experiment [6]: JC-1 mitochondrial signal, unstimulated HepG2 cells – cell-based, JC-1 fluorescence, 24 h, 100 nL compound, profiling panel (AID 1167). The note with it: HepG2 mitochondrial potential, higher = more signal.
The nature of experiment [7]: JC-1 mitochondrial signal, unstimulated adipocytes – cell-based, JC-1 fluorescence, 3T3-L1 adipocytes, 24 h, 100 nL compound, profiling panel (AID 1168). Conditions: JC-1 mitochondrial fluorescence, higher = more signal, called active from +8 up or from −8 down.
Experiment [8] can be described thus: JC-1 mitochondrial signal, unstimulated myeloma cells – cell-based, JC-1 fluorescence, RPMI8226, 24 h, 100 nL compound, profiling panel (AID 1169). The note with it: JC-1 mitochondrial potential fluorescence, higher = more signal.
Experiment [9] is described as follows: JC-1 mitochondrial signal, unstimulated MM1S myeloma – cell-based, JC-1 fluorescence, 24 h, 100 nL compound, profiling panel (AID 1170). Conditions: MM1S mitochondrial potential, higher = more signal.
A short description of experiment [10]: resazurin metabolic signal in A549 cells – cell-based, resazurin fluorescence, 24 h, PK04 Diversity Set, profiling panel (AID 1171). Conditions: A549 viability, higher = more signal, called active from +8 up or from −8 down. A general note: Alamar Blue is a resazurin reagent that responds to reducing activity.

Calls of active or inactive are those of the source.
Also: test concentration not given here.

Take `O=C1C2C=CC(C(O)C(c3ccccc3)c3ccccc3)N(n3cnnc3)C2C(=O)N1Cc1ccccc1` (stereo not given): the z-score was -1.03 in [1]; 0.0304 in experiment [2]; -1.13 in experiment [3]; -1.09 in experiment [4]; -0.23 in experiment [5]; -1.26 in [6]. Besides, the z-score in experiment [7] was -1.26 (inactive); in [8], -0.42; in experiment [9] it was 0.153; in [10] it was -0.387 (inactive).

Regarding `CC[C@@H]1C=C(C(=O)O)[C@H](c2ccco2)N1S(=O)(=O)c1ccc(C)cc1`, the z-score is -0.364 in [1]; -0.538 in [2]; 0.186 in [3]; -0.019 in experiment [4]; -0.29 in [5]; -0.0247 in experiment [6]. The z-score in [7] was -1.25 (inactive); in experiment [8], 0.604; in experiment [9], -1.26; in experiment [10], -0.68 (inactive).

Take `CN1C(=O)[C@]2(Cc3ccccc3)N=C(c3ccc(OCCCO)cc3)O[C@@H]2c2ccccc21`: the z-score in experiment [1] was -1.55; in experiment [2] it was 1.71; in experiment [3], -1.68; in experiment [4], -1.76; in [5], -4.34; in experiment [6] it was 0.288. Moreover, the z-score in experiment [7] was 0.686 (inactive); in experiment [8], -1.16; in experiment [9] it was -0.976; in experiment [10] it was -1.81 (inactive).

Take `O=C1OCCC/C=C\[C@H]2OC34C=CCN(Cc5ccccc5)C(=O)[C@H]3N(CCCCCCO)C(=O)[C@@H]4C12` (stereo not given in full): the z-score in [1] was 2.3; in [2] it was 0.0451; in experiment [3], 0.685; in [4] it was 1.85; in [5], 1.05; in experiment [6] it was 1.54. Also, the z-score in experiment [7] was 0.948 (inactive); in experiment [8] it was 0.44; in [9], -1.11; in [10], 1.28 (inactive).

For `CCCCN1CC=CC23O[C@@H]4/C=C\CCC(C)OC(=O)C4[C@H]2C(=O)N(CCCCCO)[C@@H]3C1=O` (stereo not given in full), the z-score in experiment [1] is -0.143; in experiment [2], 0.0763; in experiment [3] it was 0.478; in experiment [4], 1.52; in [5], 0.096; in [6], 0.241. The z-score in experiment [7] is 0.9 (inactive); in [8], 0.32; in experiment [9], -0.133; in experiment [10], 0.455 (inactive).

Take `O=C(C1N=C(c2ccc(OCCCO)cc2)N(c2ccccc2)O1)N1CCOCC1` (stereo not given): the z-score in experiment [1] was 0.895; in [2], 0.349; in experiment [3], 0.0818; in experiment [4], 0.932; in [5] it was 1.22; in [6], 0.0222. In addition, the z-score was 0.645 (inactive) in experiment [7], -1.06 in experiment [8], -1.05 in [9] and 0.298 (inactive) in [10].

Take `COCCOC(=O)N1C(=O)[C@@]2(c3cc(C#Cc4ccc(OC)cc4)ccc31)[C@H](C(=O)N1CCCCCCC1)[C@H]1C(=O)O[C@H](c3ccccc3)[C@H](c3ccccc3)N1[C@@H]2c1ccc(OCCO)cc1`: the z-score in experiment [1] is 1.36; in experiment [2], 1.96; in [3] it was 0.638; in experiment [4] it was -1.36; in experiment [5], 0.809; in experiment [6], 0.162. The z-score is -6.15 (inactive) in experiment [7], -0.19 in experiment [8], -0.987 in experiment [9] and 1.62 (inactive) in [10].

For `CC(C)C[C@@H]1NC(=O)[C@H]2C[C@@H](C(=O)NCCCCCCN)[C@@H](c3ccc(O)cc3)N2C1=O`, the z-score in experiment [1] is -0.145; in [2], 0.106; in experiment [3], -0.766; in experiment [4] it was -0.495; in experiment [5], -0.953; in experiment [6] it was 0.414. Besides, the z-score in [7] was -0.217 (inactive); in experiment [8], -0.279; in [9], 0.861; in experiment [10] it was -0.939 (inactive).

For the compound `[N-]=[N+]=NCc1ccccc1C[C@@]1(C(=O)NCC(O)CO)N=C(c2ccc(OCCCO)cc2)O[C@@H]1c1ccccc1N=[N+]=[N-]` (stereo not given in full), the z-score in experiment [1] is -2.46; in experiment [2] it was 0.223; in [3] it was -1.75; in experiment [4], -2.92; in [5], -3.45; in experiment [6], -0.158. Besides, the z-score was -0.731 (inactive) in experiment [7], -1.19 in experiment [8], -0.999 in [9] and -3.5 (inactive) in [10].

Consider `CCC(CC)C(O)C1C=CC2C(=O)N(C)C(=O)C2N1Nc1ccccc1` (stereo not given), for which the z-score is 0.095 in experiment [1]; -1.07 in experiment [2]; 0.597 in [3]; -0.299 in experiment [4]; -0.469 in [5]; -0.843 in experiment [6]. The z-score in experiment [7] is -0.83 (inactive); in experiment [8], -0.802; in [9], 0.0765; in experiment [10], 0.78 (inactive).

As for `CN(C)CCCCCCNC(=O)[C@@H]1C[C@@H]2C(=O)N[C@@H](CCCCN)C(=O)N2[C@@H]1c1cccc(OCCO)c1`, the z-score in experiment [1] was 0.73; in [2], 0.565; in experiment [3] it was 1.25; in [4], -0.137; in [5], 0.207; in experiment [6], 1.87. Besides, the z-score was 0.247 (inactive) in [7], -0.209 in experiment [8], 0.135 in [9] and 0.159 (inactive) in [10].

Take `C=CCOC(=O)[C@@H]1[C@H]2C(=O)O[C@H](c3ccccc3)[C@H](c3ccccc3)N2[C@H](c2ccc(OCCOC(=O)[C@@H]3C[C@@H]4C(=O)N5CCC[C@H]5C(=O)N4[C@@H]3c3ccc(O)cc3)cc2)[C@@]12C(=O)Nc1ccc(I)cc12`: the z-score in [1] was 1.87; in [2], 1.24; in experiment [3], 0.502; in experiment [4], -0.573; in [5], 0.278; in [6], -1.6. For the same compound, the z-score in experiment [7] is 0.231 (inactive); in [8], -0.752; in experiment [9], -1.25; in experiment [10], -0.248 (inactive).

With `COc1ccc([Si](C)(C)[C@@H]2[C@@H](CCO)O[C@]3(C(=O)N(Cc4ccc(N5C(=O)COc6ccccc65)cc4)c4ccccc43)[C@H]2C)cc1`, the z-score in experiment [1] was -1.54; in [2] it was -0.0973; in [3] it was -3.87; in [4], -2.41; in experiment [5], -3.72; in experiment [6], -0.917. For the same compound, the z-score in experiment [7] was -0.189 (inactive); in experiment [8] it was -0.923; in [9] it was -1.53; in experiment [10], -2.38 (inactive).

`O=C1[C@H]2C=C(Br)[C@H](C[C@@H]2c2ccccc2)[C@@]12CO2`: the z-score was -1.18 in [1]; -0.559 in experiment [2]; -0.675 in experiment [3]; -2.95 in experiment [4]; -2.49 in experiment [5]; -1.69 in experiment [6]. The z-score in experiment [7] is 0.0869 (inactive); in experiment [8], -0.323; in [9] it was -0.609; in experiment [10], -0.541 (inactive).
